Test results reported in PubChem BioAssay (Tox21).
Activity calls are given as the source filed them. Entries that show only a call come without a potency. The call rests on the fitted dose curve; in most records, active means well fitted curve in the direction sought with a large enough effect in the repeat runs; inconclusive means weak or mixed curves; inactive means flat fitted curve, though single readings scatter.

Assay: qHTS assay to test for compound auto fluorescence at 535 nm (green) in HEK293 cells (AID 720680)
Conditions: green autofluorescence 485/535 nm; series mostly up to 91.3 µM
Text: U.S. Tox21 Program National Center for Advancing Translational Sciences [NCATS] NIH Chemical Genomics Center [NCGC] U.S. Environmental Protection Agency [EPA] National Institutes of Environmental Health Sciences [NIEHS] National Toxicology Program [NTP] U.S. Food and Drug Administration [FDA] Tox21 Assay Overview: Compound auto fluorescence often interferes with screening of the compound library against various biological targets and signaling pathways. Some of these compounds may have fluorophoric properties. Such properties may interfere with the assay outputs resulting in false positives and/or negatives. To decrease such complications and ensure the compound activities are relevant in terms of biological response, the Tox21 10K compound library was screened for auto fluorescence. From the fluorophores used as reporter signals in our screening assays, the auto fluorescence equivalencies of compounds against three fluorophores have been evaluated: Triamterene, Fluorescein and Rose Bengal sodium for blue, green and red fluorescence, respectively. The fluorescence intensities were measured using Excitation/Emission wavelengths at 405/460nm, 485/535nm and 540/590nm for blue, green and red labels, respectively. This assay includes the green fluorescence data.
Tox21 Assay Protocol Summary: 2,000 HEK293 cells in 5 uL of culture medium containing 10% dialyzed FBS per well were dispensed into black wall/clear bottom 1536-well plates using a Multidrop Combi Dispenser (Thermo Scientific). The assay plates were incubated for 4-5 hr at 37C to allow cell attachment to the well bottom, followed by the transfer of 23 nL compound or DMSO vehicle by a pintool work station (Kalypsys, San Diego, CA). After the assay plates were incubated overnight at 37C and 5% CO2, fluorescence intensities in the assay plates were measured by an Envision (PerkinElmer, Shelton, CT) plate reader using three labels for measuring blue, green and red fluorescence at […] 460, 535 and 590nm respectively.

| Structure (SMILES) | Potency |
| --- | --- |
| CC1=CC(C)(C)Nc2ccccc21 | inactive |
| NC[C@H](O)c1ccc(O)c(O)c1 | inactive |
| Nc1ccc(O)c(N)c1 | inactive |
| C1COCCN1 | inactive |
| FC(F)(F)C(Cl)Br (stereo not given) | inactive |
| CCCOCCO | inactive |
| c1ccc2c(c1)[nH]c1ccccc12 | inactive |
| O=C(O)c1ccc(O)cc1 | inactive |
| C=C[C@H]1CN2CC[C@H]1C[C@@H]2[C@@H](O)c1ccnc2ccc(OC)cc12 | inactive |
| O=C(O)CCCCCCCCCCCC(=O)O | inactive |
| C[C@]12CC[C@@H]3c4ccc(O)cc4CC[C@H]3[C@@H]1CC[C@@H]2O | inactive |
| CCC/C=C/C=O | inactive |
| Oc1c(Cl)ccc(Cl)c1Cl | inactive |
| C[C@]12CC[C@@H]3c4ccc(O)cc4CC[C@H]3[C@@H]1CC[C@H]2O | inactive |
| c1ccc2cc3ccccc3cc2c1 | inactive |
| C=CN1CCCC1=O | inactive |
| CCO[Si](CCCNC(N)=O)(OCC)OCC | inactive |
| COc1ccc2nc(N)sc2c1 | inactive |
| CCCCCCCCCCC(CO)CCCCCCCC (stereo not given) | inactive |
| OC[C@H]1O[C@@H]2O[C@H]3[C@H](O)[C@@H](O)[C@@H](O[C@H]4[C@H](O)[C@@H](O)[C@@H](O[C@H]5[C@H](O)[C@@H](O)[C@@H](O[C@H]6[C@H](O)[C@@H](O)[C@@H](O[C@H]7[C@H](O)[C@@H](O)[C@@H](O[C@H]1[C@H](O)[C@H]2O)O[C@@H]7CO)O[C@@H]6CO)O[C@@H]5CO)O[C@@H]4CO)O[C@@H]3CO | inactive |

| Structure (SMILES) | Potency |
| --- | --- |
| C=C1C[C@H]2[C@@H]3C=C(C)C4=CC(=O)CC[C@]4(C)[C@H]3CC[C@]2(C)[C@@]1(OC(C)=O)C(C)=O | inactive |
| COCCOCCOCCO | inactive |
| CNC[C@H](O)c1ccc(O)c(O)c1 | inactive |
| CN(Cc1cnc2nc(N)nc(N)c2n1)c1ccc(C(=O)N[C@@H](CCC(=O)O)C(=O)O)cc1 | inactive |
| CN(C)/N=N/c1nc[nH]c1C(N)=O | inactive |
| Nc1ccc(N)c(Cl)c1 | inactive |
| CC/C(=C(/CC)c1ccc(O)cc1)c1ccc(O)cc1 | inactive |
| C/C=C/C(=O)N(CC)c1ccccc1C | inactive |
| O=C(CCCN1CCC(O)(c2ccc(Cl)cc2)CC1)c1ccc(F)cc1 | inactive |
| CCC(=O)O[C@H]1[C@H](O[C@@H]2[C@@H](C)[C@H](O[C@H]3C[C@@](C)(OC)[C@@H](O)[C@H](C)O3)[C@@H](C)C(=O)O[C@H](CC)[C@@](C)(O)[C@H](O)[C@@H](C)C(=O)[C@H](C)C[C@@]2(C)O)O[C@H](C)C[C@@H]1N(C)C | inactive |
| O=C(O)CCCC(=O)O | inactive |
| CN(C)C | inactive |
| CC(C)[N+](C)(CCOC(=O)C1c2ccccc2Oc2ccccc21)C(C)C | inactive |
| CC(=O)OC(C)C | inactive |
| Cc1cccc(Nc2ccccc2C(=O)O)c1C | inactive |
| CC1(C)C(C=C(Cl)Cl)C1C(=O)OCc1cccc(Oc2ccccc2)c1 (stereo not given) | inactive |
| Cc1ccc(S(=O)(=O)NCl)cc1 | inactive |
| CCCCCCCCCCCCO | inactive |
| O=[Se](O)O | inactive |
| C=C[C@@]1(C)CC(=O)[C@]2(O)[C@@]3(C)[C@@H](O)CCC(C)(C)[C@@H]3[C@H](O)[C@H](OC(C)=O)[C@@]2(C)O1 | inactive |
